Values joined by “and” are separate entries in the source; they are usually repeats but may differ in a detail not shown here. Equal values may be shown once. In all, about 340,000 compounds went through this assay and about 3,300 (0.97%) were called active.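 How the source made its calls: active means inhibition above the mean over all tested compounds plus 3 SD (cut at about 30% in these data); inactive means the rest.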 What follows is part of a selection rich in actives, with near analogues and random picks from the rest.

The target of the assay is Platelet-activating factor acetylhydrolase 2, cytoplasmic (Homo sapiens) (UniProt Q99487). In words: PAFAH2 enzyme inhibitors, primary screen, biochemical, fluorescence polarization, human (AID 492956).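 Further: inhibitors block probe labeling of enzyme so polarization drops; 0% = enzyme with DMSO and 100% = wells lacking PAFAH2 protein.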 The settings on record: recombinant PAFAH2, FP-rhodamine activity probe, at 3.39 µM, active compounds read high. A general note: In fluorescence polarisation assays a small probe gives low polarisation when free and higher when bound to something large.
The term inhibition denotes the relative decrease from the control value, in per cent. As to `C=CCN(C(=O)Cn1ncc2c1-c1cc(C)ccc1OC2)c1ccccc1`, the inhibition was 7.42% (inactive).
The figure for `O=C1C(=O)N(CCCO)C(c2ccccc2)/C1=C(\O)c1ccc(Br)cc1` (centres undefined) is 2.68% (inactive); for `C=C1c2cccc(OC)c2O[C@H](C(=O)OCC)[C@@H]1CCCCCC` it is 2.29% (inactive); for `CCOc1ccc2c(c1)cc(CN(C(=O)CC)C1CCCCC1)c1nnnn12` it is 9.13% (inactive).
As to `Cc1cc(C(=O)CCC(=O)NNC(=O)c2ccccc2O)c(C)s1`, the inhibition was 7.6% (inactive).
Regarding `O=C(Nc1ccc(Br)cc1)c1cccc(NC(=O)C2C3CC4OC(=O)C2C4C3)c1` (centres undefined), the inhibition is -8.44% (inactive).
On to `COC(=O)c1sc(-c2ccc(C(C)(C)C)cc2)cc1NC(=O)/C=C/C(=O)O`, for which the inhibition is -3.2% (inactive).
To `COc1ccc(Nc2nc(N)nc(CSC(=S)N3CCC(C)CC3)n2)cc1` belongs 5.5% (inactive); to `CCC1C(C#N)=C(SC)NC2=C1C(=O)CC(C)(C)C2` (centres undefined), -6.12% (inactive); to `CCOc1ncccc1C(=O)N(C)CC(=O)Nc1ccc(F)cc1`, -4.72% (inactive).
Turning to `O=S1(=O)C=C(SCCN2CCCC2)c2ccccc21`, the inhibition was 6.55% (inactive).
With `O=C(COC(=O)c1ccccc1SCC(=O)NC1CCCCC1)NC1CCCCC1`, the inhibition is 59.5% (active).
`O=C(CNS(=O)(=O)c1ccccc1)NCC(=O)OCc1ccccc1F`: the inhibition was 10.3% (inactive).
The figure for `CC(=O)c1c(C)[nH]c(C(=O)OCC(=O)Nc2c(C)cccc2C)c1C` is 4.64% (inactive).
Take `CN(CCc1ccccc1)C(=O)c1cccc(NC(=O)Cc2cccc(NC(=O)C3CCCN(C(=O)C4CCC4)C3)c2)c1` (centres undefined): the inhibition was -1.94% (inactive).
The figure for `CCCCNS(=O)(=O)c1ccc2nc(SCC(=O)Nc3cc(C)cc(C)c3)[nH]c2c1` is -16.9% (inactive).
On to `O=C(OCC(=O)c1cccs1)c1ccc([N+](=O)[O-])o1`, for which the inhibition is -2.46% (inactive).
`O=C1NCC(c2ccccc2)(c2ccccc2)C(=O)N1`: the inhibition was -5.72% (inactive).
With `COC(=O)c1ccc(CN2CCC(CO)(Cc3ccc(OC)cc3)CC2)cc1`, the inhibition is -1.13% (inactive).
Turning to `CC1CCc2c(sc3c2C2=NS(=O)(=O)CCN2C=N3)C1` (centres undefined), the inhibition is 0.66% (inactive).
The figure for `CC(C)(C)c1ccc(/C=C2\Oc3c(ccc(O)c3CN3CCN(CCO)CC3)C2=O)cc1` is 82% (active); for `Cc1cc(C)cc(NC(=O)CCN2C(=O)c3ccccc3C2=O)c1` it is -14% (inactive); for `CC(C)Nc1nnc(SC(C)C(=O)N(C)C2CCCCC2)s1` (centres undefined) it is 9.89% (inactive).
With `Cc1ccc(NC(=O)COC(=O)C2C3CC4OC(=O)C2C4C3)cc1Cl` (centres undefined), the inhibition was 88.2% (active).
For the compound `CCCCCN1CC(O)=C(c2nc(-c3ccc(Cl)cc3)cs2)C1=N`, the inhibition is -0.6% (inactive).
The figure for `COc1cc(C)c(C)cc1S(=O)(=O)N1CCCc2ccccc21` is -5.07% (inactive).
On to `COc1cccc(/C=C/C(=O)OCC(=O)N2CCN(c3ccccc3)CC2)c1`, for which the inhibition is 1.44% (inactive).
`CCc1nnc(SCc2cccc(F)c2)nc1CC`: the inhibition was 0.34% (inactive).
With `O=C(COC(=O)CNS(=O)(=O)c1ccccc1)NC12CC3CC(CC(C3)C1)C2`, the inhibition is 1.43% (inactive).
To `c1ccc(CCC2=NCCn3cccc32)cc1` belongs -3.37% (inactive) and -2.16% (inactive).
With `Clc1ccc(C2[C@H]3CN(CC4CCCCC4)[C@H](c4ccccc4)C34CC2(c2cccnc2)C4)cn1` (some centres undefined), the inhibition is -11.3% (inactive).
To `CC1CCc2c(c3ccccc3[nH]c2=O)O1` (centres undefined) belongs -0.64% (inactive); to `COc1ccc(CN2CC[C@H]3C=CC[C@@H](C(=O)N4CCOCC4)[C@H]3C2=O)cc1OC`, -0.91% (inactive).
Turning to `N#Cc1ccccc1Sc1ccccc1C(=O)OCC(=O)NC1CCCCC1`, the inhibition is 31% (active).
Turning to `CC(C)NS(=O)(=O)c1ccc(OCC(=O)NC2CCCCCC2)cc1`, the inhibition is 5.5% (inactive).
As to `N#Cc1ccc(N2Cc3ccccc3/C2=N/C(=O)Nc2ccc(Cl)cc2)cc1`, the inhibition is -0.92% (inactive).
Consider `CC1CC1C(=O)OCC(=O)Nc1cccc(F)c1` (centres undefined), for which the inhibition is 78.9% (active).
Turning to `COc1ccc(C(=O)C2CCCN(C(=O)c3cnsn3)C2)c(C)c1` (centres undefined), the inhibition was -5.08% (inactive).
`NNC(=O)C1CC(O)CN1S(=O)(=O)c1ccc(Cl)cc1` (centres undefined): the inhibition is -7.58% (inactive).
As for `COc1ccc(Cc2n[nH]c(=S)n2NC(=O)Nc2ccc(C)cc2)cc1`, the inhibition is -2.45% (inactive).
Consider `Cc1ccc(S(=O)(=O)N(C)C)cc1NC(=O)COC(=O)/C=C/c1cccs1`, for which the inhibition was 59.3% (active).
Regarding `C/C=C/C=C/C(=O)OCC(=O)Nc1ccc(Cl)cc1`, the inhibition is 86.5% (active).
For `CCC(C)c1ccc(NC(=O)COC(=O)C2CCCC2)cc1` (centres undefined), the inhibition was 46.3% (active).
To `O=C(CSCc1c(Cl)cccc1Cl)NN1C(=O)c2ccccc2C1=O` belongs 11.8% (inactive).
For `O=C(COC(=O)c1cc2c(s1)CCCC2)NCc1ccccc1Cl`, the inhibition is 67% (active).
On to `N/C(=N\OS(=O)(=O)c1cccc([N+](=O)[O-])c1)c1ccncc1`, for which the inhibition is -0.37% (inactive).
For the compound `Cn1c2c(c(=O)n(C)c1=O)CN(Cc1ccco1)CN2`, the inhibition is -2.71% (inactive).
To `COc1ccc(C(=O)COC(=O)c2nn(C)c(=O)c3ccccc23)c(OC)c1` belongs 1.19% (inactive); to `Oc1oc(-c2ccccc2Br)nc1/C=N/c1ccccn1`, 68% (active).
For `COc1cc(C(=O)NN(CCC#N)C2=NS(=O)(=O)c3ccccc32)cc(OC)c1OC`, the inhibition was 4.52% (inactive).
The figure for `CC(C)(C)OC(=O)C[C@@H]1C/C=C\C[C@H](CC(=O)N[C@@H](CO)Cc2ccccc2)C(=O)N[C@H](Cc2ccccc2)COC1=O` is -5.38% (inactive); for `Cc1cc(C)cc(NC(=O)c2cccc(NC(=O)C3C4CC5OC(=O)C3C5C4)c2)c1` (centres undefined) it is 6.12% (inactive).
Take `O=CN1CCN(C(=O)c2ccc(Br)o2)CC1`: the inhibition was 0.55% (inactive).
For the compound `CCn1c(Cc2ccc(OC)cc2)nnc1SCC(=O)Nc1ccc(N2CCOCC2)cc1`, the inhibition was -3.23% (inactive).
`Clc1ccc(-c2nc3ccccn3c2CN2CCSCC2)cc1`: the inhibition is 3.86% (inactive).
Take `O=C(Nc1ccc(C2CC2(Cl)Cl)cc1)c1cccc([N+](=O)[O-])c1` (centres undefined): the inhibition is -4.09% (inactive).
The figure for `COc1ccc(S(=O)(=O)N2CCCCCC2)cc1NC(=O)Cc1ccc(OC)c(OC)c1` is 14.1% (inactive); for `CC(C)CNC(=O)COC(=O)/C=C/c1ccco1` it is 69% (active).
As for `O=S(=O)(c1ccc(NC(=S)NN=C(C2CC2)C2CC2)cc1)N1CCOCC1`, the inhibition is 8.93% (inactive).
On to `C/C(=N\NC(=O)CNc1cccc2ccccc12)c1ccc(Br)s1`, for which the inhibition was 9.68% (inactive).
On to `COCCNC(=O)/C(C#N)=C/c1nc(N(C)C)n(-c2ccc(F)cc2)c1Cl`, for which the inhibition is 1.81% (inactive).
Regarding `S=c1nc2ccccc2c2nc(-c3cccnc3)[nH]n12`, the inhibition is 6.52% (inactive).
Regarding `O=C(COC(=O)c1ccc2c(c1)OCCO2)NCc1ccccc1`, the inhibition was 51.5% (active).
Take `Cc1cc(NC(=O)COC(=O)c2ccc(F)c(S(=O)(=O)N3CCOCC3)c2)no1`: the inhibition is 8.91% (inactive).
Regarding `S=c1[nH]nc(/C=C/c2ccccc2)o1`, the inhibition was -11.5% (inactive).
As to `CN(C)S(=O)(=O)c1cccc(NC(=O)COc2ccc3ccccc3c2)c1`, the inhibition was -8.6% (inactive).
With `Cc1cc(NS(=O)(=O)c2ccc(NC(=S)NC(=O)c3ccc(F)cc3Cl)cc2)no1`, the inhibition was 3.92% (inactive).
To `O=c1ccc2cc(S(=O)(=O)N3CCN(c4ccccc4)CC3)ccc2o1` belongs -3.62% (inactive); to `O=C(CN1CCc2ccccc2C1)Nc1cccc(S(=O)(=O)N2CCOCC2)c1`, 5.27% (inactive).
For the compound `CC(CO)NCC12CC3CC(CC(C3)C1)C2` (centres undefined), the inhibition was -2.32% (inactive).
Consider `CN(C)S(=O)(=O)c1ccc(NC(=O)COC(=O)c2n[nH]c3ccccc23)cc1`, for which the inhibition was -1.53% (inactive).
Turning to `CC(=O)N1c2ccc(S(=O)(=O)N3CCC(C(=O)N4CCN(c5ccccc5)CC4)CC3)cc2CC1C` (centres undefined), the inhibition is -4.15% (inactive).
On to `C=CCn1c(=S)[nH]c2scc(-c3ccco3)c2c1=O`, for which the inhibition was 38.7% (active).
To `CCc1c(SCCC(=O)O)nc2ccccc2c1C` belongs 33% (active).
The figure for `O=C(COC(=O)/C(=C/c1cccs1)c1cccs1)NCc1ccccc1Cl` is 9.84% (inactive).
As to `CC(NC(=O)c1ccccc1)C(=O)Nc1ccccc1` (centres undefined), the inhibition is -1.79% (inactive).
Turning to `O=C(COC(=O)c1ccccc1)c1ccc2c(c1)OCCO2`, the inhibition is 2.41% (inactive).
Turning to `O=C(O)CCSc1nnc(-c2ccccc2)n1-c1ccccc1`, the inhibition was -1.18% (inactive).
As to `Cc1ccc(C)c(S(=O)(=O)Nc2cc(C)on2)c1`, the inhibition is 0.2% (inactive).

The record behind these values is PubChem BioAssay AID492956 (The Scripps Research Institute Molecular Screening Center, 2010).
